Experimental data published in PubChem BioAssay (NCI).
About 83,000 compounds went through this panel and 20% of them were active in at least one assay; those are over-represented in the sample as a whole.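 Results are percent growth after 48 hours of single-concentration exposure. 100 means growth as in untreated cells, lower positive values show inhibition; negative values down to -100 show cell death.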 Unmarked numbers belong to inactive results. The source made the active and inactive calls. The calls were made as follows: active = growth percent below 10; inactive = the rest.

Columns and labels:
Assay in all cases: NCI-60 one-dose screen, 48 h (100 = growth as untreated, 0 = no growth, -100 = all killed)
Conditions in all cases: 10 µM unless noted
NCI-H23 lung = test system: NCI-H23 lung
NCI-H226 lung = test system: NCI-H226 lung
NCI-H322M lung = test system: NCI-H322M lung
HOP-62 NSCLC = test system: HOP-62 NSCLC
NCI-H460 lung = test system: NCI-H460 lung
HOP-92 NSCLC = test system: HOP-92 NSCLC
NCI-H522 lung = test system: NCI-H522 lung
A549/ATCC NSCLC = test system: A549/ATCC NSCLC
786-0 renal = test system: 786-0 renal
COLO 205 colon = test system: COLO 205 colon
DU-145 prostate = test system: DU-145 prostate
K-562 leukemia = test system: K-562 leukemia
MALME-3M melanoma = test system: MALME-3M melanoma
MDA-MB-231 breast = test system: MDA-MB-231 breast
RXF 393 renal = test system: RXF 393 renal
SF-268 CNS = test system: SF-268 CNS
SF-295 CNS = test system: SF-295 CNS
SF-539 CNS = test system: SF-539 CNS
UACC-257 melanoma = test system: UACC-257 melanoma
M14 melanoma = test system: M14 melanoma

Structure (SMILES) | growth (NCI-H23 lung) | growth (NCI-H226 lung) | growth (NCI-H322M lung) | growth (HOP-62 NSCLC) | growth (NCI-H460 lung) | growth (HOP-92 NSCLC) | growth (NCI-H522 lung) | growth (A549/ATCC NSCLC) | growth (786-0 renal) | growth (COLO 205 colon) | growth (DU-145 prostate) | growth (K-562 leukemia) | growth (MALME-3M melanoma) | growth (MDA-MB-231 breast) | growth (RXF 393 renal) | growth (SF-268 CNS) | growth (SF-295 CNS) | growth (SF-539 CNS) | growth (UACC-257 melanoma) | growth (M14 melanoma)
O=C(CN1CCCCCC1)Nc1nc2ccc(NCc3ccc(Cl)cc3)cc2s1 | 97.3% | 93.5% | 108% | 103% | 97% | 90.9% | 84.7% | 98.7% | 104% | 109% | 101% | 87.9% | 98.1% | 97.3% | 99.2% | 99.9% | 95.9% | 94.8% | 100% | 99.3%
COc1cc(C2C(C(=O)OCc3ccccc3)=C(C)NC(C)=C2C(=O)OCc2ccccc2)cc(OC)c1OC | 29.3% | 32.2% | 58% | 51% | 25.6% | -4.65% (active) | 25% | 23.4% | 25.2% | -47.7% (active) | 53.9% | 20.3% | 18% | 31.9% | -18.5% (active) | 37.6% | 15.4% | 41.3% | 19.5% | 21.9%
CCOC(=O)c1[nH]c2c(c1C)-c1[nH]c(=O)c(S(=O)(=O)c3ccccc3)cc1SC2 | 35.4% [100 µM] | 37.9% [100 µM] | 42.4% [100 µM] | 34.3% [100 µM] | 38.2% [100 µM] | -27.4% [100 µM] (active) | -0.182% [100 µM] (active) | 43.7% [100 µM] | 21.1% [100 µM] | -25.8% [100 µM] (active) | 15.4% [100 µM] | 49.8% [100 µM] | 4.32% [100 µM] (active) | 25.6% [100 µM] | -5.27% [100 µM] (active) | 21.8% [100 µM] | 8.44% [100 µM] (active) | 30% [100 µM] | 66.8% [100 µM] | 51.8% [100 µM]
O=c1nc(-c2ccccc2)c2cc(-c3ccc(C(F)(F)F)nc3)ccc2[nH]1 | 89.5% | 100% | 92.9% | 106% | 106% | 105% | 85.3% | 111% | 100% | 105% | 103% | 103% | 111% | 91.9% | 105% | 98.1% | 103% | 93.2% | 109% | 98.6%
COc1ccc(C(=O)N2c3ccccc3Sc3ccccc32)c(C(F)(F)F)c1 | 24.4% | 13.1% | 53.4% | 42.8% | 9.51% (active) | 15% | 2% (active) | 25.3% | 38.8% | -13.9% (active) | 14.2% | -7.9% (active) | 59.7% | 23.9% | 15.4% | 35.2% | 5.14% (active) | -10.1% (active) | 61.5% | 2.2% (active)
CC1=C2[C@@H](CC1)[C@]1(C)O[C@@](c3ccccc3)(C[C@H]1OC(=O)CO)[C@H]2OC(=O)/C=C/c1ccccc1 | 99.3% | 80.8% | 101% | 100% | 85.2% | 96.2% | 72.3% | 74.4% | 68.7% | 110% | 97.8% | 70.6% | 88.6% | 91.4% | 36.2% | 33.1% | 91% | 111% | 103% | 96.8%
CC[N+]1(CC)CC[N+]2(CCCC(C)CC2)CC1 (stereo not given) | 102% | 104% | 106% | 106% | 105% | 96.4% | 93.3% | 91.6% | 99.9% | 113% | 111% | 107% | 97.6% | 106% | 113% | 108% | 98.8% | 99.2% | 98.2% | 106%
Nc1nc2c(c3ncccc13)C(c1cccc(Cl)c1)Cc1ncccc1-2 (stereo not given) | 39.7% | 75.8% | 49.7% | 20.1% | 6.87% (active) | 38.6% | -14.5% (active) | 18.6% | 22.6% | -21.5% (active) | 21.5% | 14% | 67.7% | 28.8% | 10.7% | 45.6% | 0.813% (active) | -19.9% (active) | 63.6% | 6.41% (active)
C=C1C(=O)O[C@H]2[C@H]1CC/C(COC(=O)/C=C\C(=O)NCc1ccc(Cn3c(=O)sn(CCCl)c3=O)cc1)=C\CC[C@@]1(C)O[C@@H]21 | 86.9% | 102% | 104% | 116% | 101% | 115% | -64.4% (active) | 111% | 83.4% | 34.8% | 57.6% | 28.9% | 43.6% | 90% | 56.3% | 89% | 103% | 96.5% | 81.8% | 51.6%
C#CCO[C@H]1CC(CC#C)(CC#C)C(=O)[C@@H]2[C@H]1[C@H]1C[C@@H]3[C@@]4(C)CCC[C@@](C)(C(=O)OC)[C@@H]4CC[C@@]23C=C1C(C)C | 73.2% | 88.3% | 104% | 98.7% | 97.8% | 13.6% | -77% (active) | 89.4% | 41.4% | 86.8% | 97.7% | 88.9% | -35.9% (active) | 89.3% | 102% | 92.9% | 101% | 85.4% | 94.3% | 95.5%
COc1ccc(/C=C/c2ccc3ccccc3n2)c(OC)c1 | 74.3% | 86.1% | 75.4% | 74.4% | 75.5% | 46.8% | 72.5% | 79.6% | 96.1% | 85.9% | 91.2% | 19.8% | 50% | 58.9% | 90.7% | 98.7% | 60.2% | 83.3% | 84.8% | 45.3%
O=S(=O)(NCCCNc1nccc(-c2c(-c3cccc(F)c3)nc3occn23)n1)c1ccc(F)cc1 | 84.4% | 39.6% | 73.2% | 63.7% | 52.7% | 61.4% | 38.7% | 31.1% | 66% | 17.7% | 55.9% | 13% | 43.6% | 60.9% | 63.6% | 44.5% | 89.5% | 87% | 43.6% | 35.7%
N#Cc1c(-c2ccccc2)nc(SCC(O)CN2CCOCC2)nc1N1CCOCC1 (stereo not given) | 81.7% | 80% | 52.3% | 48% | 34% | 30.7% | 63.3% | 80.3% | 38.1% | 81.1% | 61.7% | 90% | 23.1% | 77.3% | 72.5% | 62.3% | 43.6% | 56.6% | 17.1% | 59.9%
